The panel holds about 83,000 compounds, 20% with a hit somewhere; the sample as a whole holds those more often.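 Each cell line was grown in a 96-well plate and treated with one concentration of compound for 48 hours. Values below 10 were considered active.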 Calls of active or inactive are those of the source.
Columns and labels:
Assay in all cases: NCI-60 one-dose screen, 48 h (100 = growth as untreated, 0 = no growth, -100 = all killed)
Details in all cases: 10 µM
[1] = tested on: SK-MEL-2 melanoma
[2] = tested on: EKVX NSCLC
[3] = tested on: UO-31 renal
[4] = tested on: TK-10 renal
[5] = tested on: ACHN renal
[6] = tested on: CAKI-1 renal
[7] = tested on: A498 renal
[8] = tested on: CCRF-CEM leukemia
[9] = tested on: MOLT-4 leukemia
[10] = tested on: SR leukemia
[11] = tested on: RPMI-8226 leukemia
[12] = tested on: OVCAR-5 ovarian
[13] = tested on: OVCAR-4 ovarian
[14] = tested on: SK-OV-3 ovarian
[15] = tested on: OVCAR-3 ovarian
[16] = tested on: HS 578T breast
[17] = tested on: NCI/ADR-RES ovarian
[18] = tested on: OVCAR-8 ovarian
[19] = tested on: IGROV1 ovarian
[20] = tested on: SN12C renal

Measured: growth

CN1/C(=C\C(I)C(I)C2=[N+](C)c3ccccc3C2(C)C)C(C)(C)c2ccccc21 (stereo not drawn)
inactive: [4] 18.7% | [6] 21.5% | [8] 12.1% | [12] 24.9% | [13] 21.6% | [15] 13.3% | [16] 42.8% | [17] 73%
active: [1] -13% | [2] 7.21% | [3] -1.6% | [5] 4.88% | [7] -2.55% | [9] -12.5% | [10] 8.27% | [11] -10.4% | [14] -8.39%

CCc1cc2n(n1)-c1ncc(C(=O)OC)cc1Oc1ccccc1-2
inactive: [1] 106% | [2] 98.5% | [4] 96.1% | [5] 108% | [6] 94% | [7] 101% | [8] 95.2% | [9] 95% | [10] 93.9% | [11] 93.3% | [18] 97.8% | [12] 105% | [14] 102% | [19] 97% | [15] 106% | [16] 97% | [17] 103%

CCOC(=O)[C@@H](Cc1ccccc1)NC(=O)c1[nH]c2ccc(Cl)cc2c(=O)c1C
inactive: [1] 89% | [2] 97.4% | [4] 91.3% | [5] 95.6% | [6] 86.6% | [7] 143% | [8] 74.4% | [9] 93.3% | [10] 61.3% | [11] 83.1% | [18] 97.8% | [12] 106% | [13] 102% | [14] 100% | [19] 96.2% | [15] 111% | [16] 94.2% | [17] 106%

CCOC(=O)c1ccc(NC(=O)Nc2nncs2)cc1
inactive: [1] 37.4% | [20] 31.2% | [3] 34.1% | [4] 45.1% | [5] 36.1% | [6] 24.9% | [9] 11.7% | [18] 10.8% | [12] 42.4% | [13] 49.9% | [19] 16.5% | [16] 25.3%
active: [7] -13.3% | [8] 7.54% | [10] 9.88% | [11] 6.49% | [14] 3.12% | [15] -32.7%

COC(=O)[C@]12CC[C@@H](C)[C@H](C)[C@@H]1C1=CC[C@@H]3[C@@]4(C)C[C@@H](O)[C@H](O)[C@@](C)(CO)[C@@H]4[C@H](O)C[C@@]3(C)[C@]1(C)CC2
active: [1] -88.2% | [2] -33.1% | [3] -52.2% | [4] -56.9% | [5] -48.3% | [6] 0.468% | [7] -80.2% | [9] -51.9% | [10] -36.5% | [11] -20.7% | [18] -27.3% | [12] -21.6% | [13] -11% | [14] -33.1% | [19] -19.8% | [15] -64.9% | [16] -13% | [17] -22.8%

CC(C)(C)CC(C)(C)c1ccc(O)c(Cc2ccc(Cl)cc2Cl)c1
active: [1] -76.9% | [2] -77.1% | [3] -98.7% | [4] -92.7% | [6] -83.3% | [7] -94% | [8] -37.4% | [9] -62.7% | [10] -57.5% | [11] -10.7% | [18] -43.4% | [14] -86.6% | [19] -82.8% | [15] -93.7% | [16] -23% | [17] -81.1%

CC(C)(C)c1ccc(OCCCCCCN2CCNCC2)cc1
active: [10] -8.37% | [11] 0.146%
inactive: [1] 82% | [2] 69.9% | [3] 72.8% | [4] 90.8% | [5] 70.6% | [6] 75.9% | [7] 86.1% | [8] 12% | [9] 31.3% | [12] 82.2% | [13] 72% | [14] 86.4% | [15] 82.1% | [16] 72.4% | [17] 79.7%

C#CCNCCN1C(=O)c2ccc3c4c(ccc(c24)C1=O)C(=O)N(CCNCC#C)C3=O
active: [13] -34.7% | [15] 5.29%
inactive: [1] 58.6% | [2] 55.7% | [4] 51.7% | [5] 22.9% | [6] 49.8% | [7] 94.1% | [8] 40.2% | [9] 20% | [10] 13.9% | [11] 45.3% | [18] 32% | [12] 68.2% | [14] 70.3% | [19] 36.9% | [17] 45.1%

CN(C)CCCN1c2ccccc2Sc2ccc(C(F)(F)F)cc21
inactive: [2] 43.4% | [3] 18.7% | [4] 25% | [6] 22.4% | [7] 62.8% | [8] 16.5% | [11] 22.5% | [18] 44.4% | [13] 44.4% | [14] 20.2% | [19] 17% | [16] 27% | [17] 10.4%
active: [1] -16.3% | [9] 6.88% | [10] -42.3% | [15] 8.18%

CCCCCCCCCCSC(=N)N (tested in a mixture with another compound)
active: [10] -26.7%
inactive: [1] 81.2% | [2] 74.8% | [3] 64.4% | [4] 90.1% | [5] 81.1% | [6] 87.9% | [7] 80.1% | [8] 56.2% | [9] 43.9% | [11] 38% | [18] 81.6% | [13] 90% | [14] 85.9% | [19] 68% | [15] 76.1% | [16] 81.9% | [17] 82.5%

NC1CCC(Nc2nc(NCc3ccc(-c4ccco4)nc3)c3ncn(C4CCCC4)c3n2)CC1 (stereo not drawn)
active: [1] -73.6% | [2] -2.93% | [4] 3.91% | [7] -70.8% | [8] -0.411% | [9] -12.3% | [10] -3.17% | [11] -18.3% | [13] 2.67% | [14] -0.9% | [19] 8.71% | [15] 1.37%
inactive: [3] 10.8% | [6] 17.3% | [18] 11.8% | [12] 25.1% | [16] 10.7% | [17] 79.5%

Cc1cc(C(C)(C)CC(C)(C)C)ccc1OCCOCC[N+](C)(C)Cc1ccccc1
active: [1] -34.2% | [2] -0.736% | [4] -11.6% | [7] 4.39% | [8] -8.84% | [9] -39.6% | [10] -62.5% | [11] -20% | [13] 2.92% | [19] -76.8% | [16] -9.66%
inactive: [3] 65.4% | [6] 89.1% | [14] 11% | [15] 12.9% | [17] 103%

Cc1noc(C)c1-c1ccc2nc(NC(=O)[C@H]3CCN(C#N)C3)cn2c1
inactive: [1] 74.1% | [2] 94% | [4] 81.2% | [5] 65.3% | [6] 74.4% | [7] 88.9% | [8] 105% | [9] 95.9% | [10] 42.3% | [11] 97.2% | [18] 91.6% | [12] 92.7% | [13] 63.9% | [14] 103% | [19] 82.2% | [15] 71.7% | [16] 84.4% | [17] 95.8%

Cc1nc2cc(-n3c(-c4ccc(F)cc4)nc4ccccc4c3=O)ccc2n1Cc1ccccc1
active: [5] 3.65% | [7] -5.66% | [10] -7.66% | [13] -18.3% | [15] -18.7% | [16] 5.86% | [17] 6.09%
inactive: [1] 31.8% | [2] 55.9% | [3] 35.7% | [4] 30.5% | [6] 30.6% | [9] 34.7% | [11] 37.5% | [18] 13% | [14] 58.8%

Cc1cc(C)c2nc(C)c(C)[n+]([O-])c2c1
inactive: [1] 106% | [2] 99.1% | [4] 99.3% | [5] 109% | [6] 96.9% | [7] 146% | [8] 66% | [9] 83.1% | [10] 82.3% | [11] 90.7% | [18] 94% | [12] 99.6% | [13] 107% | [14] 85.4% | [15] 110% | [16] 112% | [17] 104%

S=c1c2ncccc2c(-c2ccccn2)nn1Cc1ccccn1
inactive: [1] 92.1% | [2] 99.3% | [4] 99.5% | [5] 104% | [6] 92.1% | [7] 134% | [8] 84.2% | [9] 93.3% | [10] 87.2% | [11] 97.9% | [18] 106% | [13] 97.2% | [14] 93.5% | [15] 115% | [16] 111% | [17] 103%

O=c1[nH]c(=O)n(C2C[C@@H](O)[C@@H](CO)O2)cc1F (stereo partly drawn)
inactive: [1] 57.3% | [2] 70.7% | [3] 10.5% | [4] 35.5% | [6] 31.6% | [7] 15.8% | [8] 29.1% | [9] 32.5% | [10] 25.9% | [11] 59.2% | [18] 30.2% | [13] 39% | [14] 43.6% | [19] 43.1% | [15] 30.5% | [16] 60.8% | [17] 29.6%

O=C(c1ccccc1)C(Nc1ccccc1)c1ccccc1 (stereo not drawn)
inactive: [1] 90.9% | [2] 86.2% | [3] 66.9% | [4] 93.6% | [6] 87.3% | [7] 94.6% | [8] 94.1% | [9] 90.8% | [10] 96.2% | [11] 84.8% | [12] 93.3% | [13] 92.3% | [14] 96.9% | [19] 75.9% | [15] 97.1% | [16] 95.1% | [17] 93.1%
